Test results taken from PubChem BioAssay (Tox21).
Several values for one entry are separate records, joined by “and”; a condition that tells them apart may be missing. Equal entries are not always repeated. Records with an inconclusive call do not appear. Entries that show only a call come without a potency. Where a structure was tested more than once in an assay, its records may differ in their call. Activity calls are given as the source filed them. Unless noted, calls come from the whole dose curve; as a rule, active = well fitted curve in the direction sought with a large enough effect in the repeat runs; inconclusive = weak or mixed curves; inactive = no such curve, though single readings can be large; an effect the other way counts as inactive or inconclusive.

Assays:
[1] = qHTS assay to identify small molecule agonists of the hypoxia (HIF-1) signaling pathway (AID 1224846; active = well fitted activation curve with a large enough effect in the signal ratio in the repeat runs, not every such curve was filed as active; the % refers to the signal ratio); conditions: HRE-bla ME-180 cells, beta-lactamase ratio, 17 h; series mostly up to 76.8 µM
How it was run: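 HRE-bla ME-180 cells (beta-lactamase reporter under hypoxia response element) were plated at 2,000 cells/well in medium with 0.5% dialyzed FBS, rested 5 hrs, then given compounds in DMSO for 17 hrs at 37C, 5% CO2. Reporter induction was read with CCF4-AM FRET substrate.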

[2] = qHTS assay to identify small molecule agonists of H2AX - cell viability counter screen (AID 1224847; calls by dose curve; note: nearly all actives have a fitted effect of over 30% in size; note: potency is the fitted concentration of half-maximal effect); conditions: CHO-K1 viability, CellTiter-Glo luminescence, 3 h; series mostly up to 154 µM
How it was run: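 CHO-K1 wt, 1000 cells/well, o/n 37C; cpds 15 conc, 3 h 37C, 0.76% DMSO; CellTiter-Glo, 30 min RT, luminescence.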

[3] = qHTS assay to identify small molecule agonists of the estrogen related receptor (ERR) signaling pathway from Tox21 library (AID 1224849; calls by dose curve; note: nearly all actives have a fitted effect of over 15% in size); conditions: ERR reporter cell line, ONE-Glo luciferase, 18 h
How it was run: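 ERR reporter cell line (NTP) seeded, rested 6 h at 37 C/5% CO2, then pinned with Tox21 compounds in DMSO. After 18 h at 37 C, ONE-Glo luciferase luminescence was read following 30 min at room temperature.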

[4] = qHTS RealTime-Glo MT Cell Viability Assay in HepG2 cells - 24 hour (AID 1224867); conditions: RealTime-Glo luminescence; series mostly up to 76.8 µM; note: nearly all actives have a fitted effect of over 50% in size; note: potency is the fitted concentration of half-maximal effect
How it was run: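 Real-time, nonlytic viability: 600 HepG2 cells/well mixed with NanoLuc enzyme plus prosubstrate; 5 h settle, compound (DMSO) added by pintool; luminescence monitored over 40 h at 37 C.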

[5] = qHTS RealTime-Glo MT Cell Viability Assay in HEK293 cells - 32 hour (AID 1224868); conditions: RealTime-Glo luminescence; series mostly up to 76.8 µM; note: nearly all actives have a fitted effect of over 50% in size; note: potency is the fitted concentration of half-maximal effect
How it was run: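 Cells + reagent dispensed (600 cells/well, HEK293) → 5 h at 37 C/5% CO2 → 23 nL compound in DMSO pinned → 40 h at 37 C → luminescence read at 0, 8, 16, 24, 32, 40 h.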

[6] = A CellTox Green Cytotoxicity Assay to monitor cytotoxicity in HEK293 cells - 0 hour (AID 1224869); conditions: CellTox Green fluorescence; series mostly up to 76.8 µM; note: nearly all actives have a fitted effect of over 50% in size
How it was run: (§1)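 HEK293 cells premixed with CellTox Green dye were seeded at 600 cells/well and left 5 h at 37 C/5% CO2 before pin transfer of 23 nL compound in DMSO. Fluorescence from dye bound to dead-cell DNA was read during 40 h treatment.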

[7] = qHTS RealTime-Glo MT Cell Viability Assay in HepG2 cells - 40 hour (AID 1224870); conditions: RealTime-Glo luminescence; series mostly up to 76.8 µM; note: nearly all actives have a fitted effect of over 50% in size; note: potency is the fitted concentration of half-maximal effect
How it was run: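 HepG2 cells mixed with RealTime-Glo MT reagents (NanoLuc plus cell-permeant prosubstrate) were seeded at 600 cells/well, incubated 5 h at 37 C/5% CO2, then pinned with compounds in DMSO; nonlytic luminescence tracked viability during 40 h treatment.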

[8] = A CellTox Green Cytotoxicity Assay to monitor cytotoxicity in HEK293 cells - 40 hour (AID 1224871); conditions: CellTox Green fluorescence; series mostly up to 76.8 µM; note: nearly all actives have a fitted effect of over 45% in size; note: potency is the fitted concentration of half-maximal effect
How it was run: as §1

[9] = qHTS assay to identify small molecule agonists of H2AX (AID 1224845; active = well fitted activation curve with a large enough effect in the signal ratio in the repeat runs, not every such curve was filed as active; the % refers to the signal ratio); conditions: CHO-K1 phospho-H2AX Ser139 HTRF, 3 h; series mostly up to 154 µM
How it was run: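 Wild-type CHO-K1 cells plated overnight, then exposed 3 hr at 37C to compounds at 15 concentrations (0.76% DMSO). Lysed, then HTRF anti-pH2AX(S139)-cryptate/anti-H2AX-d2 detection after 24 hr at room temperature; emissions 665 and 620 nm.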

[10] = qHTS assay to identify small molecule antagonists of the estrogen related receptor (ERR) signaling pathway from Tox21 library (AID 1224848); conditions: ERR reporter cell line, luciferase antagonist mode, 18 h; series mostly up to 92.4 µM; note: nearly all actives have a fitted effect of over 50% in size; note: potency is the fitted concentration of half-maximal effect
How it was run: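 Screening used an ERR reporter line supplied by NTP, exposed for 18 h at 37 C to library compounds delivered in DMSO. Signal was luciferase luminescence developed with ONE-Glo at room temperature for 30 min.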

Row | SMILES | outcome [1] | Potency [2] | activity change, positive = activation ([3]; at 92.4 µM (top of the series)) | Potency [4] | Potency [5] | Potency [6] | Potency [7] | Potency [8] | Potency [9] | activity change, positive = activation ([3]; at 42.5 µM (top of the series)) | Potency [10]
1 | Nc1ccc(O)c(N)c1 | inactive | 56.3 µM (active) and 50.5 µM (active) | -9.18% (inactive) and -12% (inactive) | inactive | inactive | inactive | inactive | inactive |  |  | 
2 | C=C[C@H]1CN2CC[C@H]1C[C@@H]2[C@@H](O)c1ccnc2ccc(OC)cc12 |  | inactive |  | inactive | 48.2 µM (active) | inactive | inactive |  | inactive |  | 
3 | C/C=C/C(=O)N(CC)c1ccccc1C |  | inactive | -2.58% (inactive) | inactive | inactive | inactive | inactive | inactive | inactive | 9.15% (inactive) | 
4 | CCOC(=O)C(C)Oc1ccc(Oc2cnc3cc(Cl)ccc3n2)cc1 (stereo not given) | inactive |  |  | inactive | 39.9 µM (active) | inactive | inactive | inactive and 1.29 µM (active) | inactive |  | 
5 | CC[C@]12CCCN3CCc4c(n(c5ccccc45)[C@@](O)(C(=O)OC)C1)[C@@H]32 |  | inactive | -6.91% (inactive) | inactive | inactive | inactive | inactive | inactive | inactive | 7.75% (inactive) | inactive
6 | COc1ccc(C(=O)c2ccccc2O)c(O)c1 | inactive |  | -27.1% (inactive) | inactive | inactive | inactive | inactive |  | inactive | -1.96% (inactive) | 
7 | CC(C)[N+](C)(CCOC(=O)C1c2ccccc2Oc2ccccc21)C(C)C |  | inactive |  | inactive | inactive | inactive | inactive |  | inactive |  | 
8 | Cc1ccc(/C(=C\CN2CCCC2)c2ccccn2)cc1 |  | inactive |  | inactive | inactive | inactive | inactive |  | inactive |  | 
9 | Nc1ccc2c(O)cc(S(=O)(=O)O)cc2c1 | inactive | inactive | -54% (inactive) and -40.6% (inactive) | inactive | 6.17 µM (active) | inactive | inactive | inactive |  |  | 
10 | C=C[C@H]1CN2CC[C@H]1C[C@H]2[C@H](O)c1ccnc2ccc(OC)cc12 |  | inactive |  | inactive | inactive | inactive | inactive | inactive | inactive |  | 
11 | Nc1cc(Cl)c(N)c(Cl)c1 | inactive | inactive |  | inactive | inactive | inactive | inactive | inactive |  |  | 
12 | COc1ccc(-c2coc3cc(O)cc(O)c3c2=O)cc1 |  | 36 µM (active) |  | inactive | 44 µM (active) and 49 µM (active) | inactive | inactive | inactive | inactive |  | 
13 | CCc1cccc2c3c([nH]c12)C(CC)(CC(=O)O)OCC3 (stereo not given) |  | inactive |  | inactive | inactive | inactive | inactive |  | inactive |  | 
14 | CC(=O)O[C@]1(C(C)=O)CC[C@H]2[C@@H]3C=C(C)C4=CC(=O)CC[C@]4(C)[C@H]3CC[C@@]21C |  | inactive | -63.2% (inactive) | inactive | 17.4 µM (active) | inactive | inactive |  | inactive | -37.5% (inactive) | 
15 | C[C@]12CC[C@@H]3c4ccc(O)cc4CC[C@H]3[C@@H]1CC[C@@H]2O |  | inactive | -53.8% (inactive) and -42.2% (inactive) | inactive | 17.3 µM (active) and 21.9 µM (active) | inactive | inactive | inactive | inactive |  | 
16 | Oc1ccc(C(c2ccc(O)cc2)C(Cl)(Cl)Cl)cc1 | inactive |  |  | inactive |  | inactive | inactive | inactive | inactive |  | 
17 | CN(Cc1cnc2nc(N)nc(N)c2n1)c1ccc(C(=O)N[C@@H](CCC(=O)O)C(=O)O)cc1 |  | 636 nM (active) and 1.1 µM (active) |  | inactive | 110 nM (active) and 67.4 nM (active) | inactive | inactive | inactive |  |  | 
18 | CC1(C)OC(=O)NC1=O |  | inactive | 4.19% (inactive) | inactive | inactive | inactive | inactive |  | inactive | 3.88% (inactive) | 
19 | C1CN(SSN2CCOCC2)CCO1 | inactive | inactive | -55.6% (inactive) and -54.1% (inactive) | inactive | inactive | inactive | inactive | 54.4 µM (active) and inactive |  |  | 
20 | NCCS(=O)(=O)O |  | inactive |  | inactive | inactive | inactive | inactive | inactive | inactive |  | 
21 | CN(C)CCCN1c2ccccc2Sc2ccc(Cl)cc21 |  | 55.2 µM (active) | -80.4% (inactive) | 43.6 µM (active) and 23.9 µM (active) | 24.5 µM (active) and 23.9 µM (active) | inactive | 30.9 µM (active) and 23.9 µM (active) | 43.6 µM (active) |  | -35.5% (inactive) | 54.5 µM (active)
22 | NC[C@H](O)c1ccc(O)c(O)c1 |  | inactive |  | inactive | inactive | inactive | inactive | inactive |  |  | 
23 | c1ccc2c(c1)ccc1cc3c(ccc4ccccc43)cc12 | inactive | inactive |  | inactive | inactive | inactive | inactive |  |  |  | 
24 | O=C(O)CCCC(=O)O | inactive | inactive |  | inactive | inactive | inactive | inactive | inactive | inactive |  | 
